Most compounds without a hit are left out; they make up all but 19% or so of the library.
TDP1 cell CPT: DT40-hTDP1 cell growth loss with CPT; 420,000 tested, 12% active; chicken DT40 Tdp1-/-;hTDP1 cells + 20 nM CPT, ATP luminescence, 48 h; Potency, µM (top dose mostly 46.2 µM), for the others: at the top dose activity change, negative = growth inhibition, most hits filed as inhibitors; further: potency means the concentration at half of the fitted maximal effect; nearly all actives have a fitted effect of over 55% in size
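Chicken DT40 Tdp1-/- cells stably complemented with human TDP1 were seeded at 400 cells/well in medium containing 20 nM camptothecin, exposed to pin-transferred compounds, and grown at 37 °C for at least 48 hr. Viability was read as ATP luminescence.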
HT1080NT lethal: kills 2HG-producing HT-1080-NT fibrosarcoma cells. HT-1080-NT fibrosarcoma viability, CellTiter-Glo ATP luminescence, 48 h. Potency, µM (series often up to 46.1 µM), inactives show at the highest dose activity, negative = less viability, hits mostly cytotoxic. 360,000 tested, 1.6% active. AID 686970;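 further: NT is the 2HG producing partner of a matched IDH1 knockdown line; potency means the concentration at half of the fitted maximal effect; 0% = DMSO-treated cells and -100% = media-only wells without cells; nearly all actives have a fitted effect of over 55% in size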
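Viability of the 2HG-overproducing fibrosarcoma line after 48 hours of compound exposure at 37 degrees C was determined by luminescence with CellTiter-Glo, and concentration-effect curves were then fitted and categorized.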
HT1080 IDH1KD tx: toxicity to HT-1080 IDH1 knockdown cells (counter line) | HT-1080 IDH1 knockdown viability, ATP luminescence, 48 h | Potency, µM (top dose mostly 46.1 µM), for inactives: top-dose activity, negative = toxicity, most hits filed as cytotoxic | 360,000 tested, 2% active | AID 686971;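 further: potency means the concentration at half of the fitted maximal effect; 0% = DMSO wells and -100% = cell-free medium wells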
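After a 2 h attachment period, IDH1KD HT-1080 cells took pin-transferred compound for 48 h at 37 °C; ATP-based luminescence after 10 min room-temperature reagent incubation reported viability.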
IL1B secr inh: blocks inflammasome-driven IL-1 beta release; THP-1 LPS/ATP IL-1B secretion, AlphaLISA, 16 h; stronger effect = lower value; activity change, % at 57.5 µM; 360,000 tested, 4.7% active; AID 743279; in the data active means activity change below about -50%; inconclusive means mostly about -30% to -49%
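THP-1 cells pretreated 1 hr with compounds (up to 57.5 uM final), then stimulated with LPS (250 ng/mL final) plus ATP (1.25 mM final); secreted IL-1B measured by AlphaLISA after 16 hr, decreased signal indicating inhibition.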
TDP1 cell noCPT: qHTS for Inhibitors of human tyrosyl-DNA phosphodiesterase 1 (TDP1): qHTS in cells in absence of CPT. DT40 Tdp1-/- hTDP1 cells, no CPT, ATP luminescence, 48 h. Potency, µM (top dose mostly 46.2 µM), inactives show top-dose activity change, negative = growth inhibition, usual class: inhibitors. AID 686978, 2013. 420,000 tested, 15% active; further: potency means the concentration at half of the fitted maximal effect; nearly all actives have a fitted effect of over 55% in size
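Camptothecin absent (DMSO only). Human TDP1-complemented DT40 knockout cells, 400 cells/well, 37 °C for minimum 48 hr; ATP measured via CellTiter-Glo, 30 min dark incubation, luminescence.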
The depositor's hits bear a star; ? = inconclusive; . = no result shown; [ ] = another dose, or the depositor's remark. Unless noted, the call rests on the fitted dose curve; in most records, active means well fitted curve in the direction sought with a large enough effect; inconclusive means small, poorly fitted or top-dose-only effect, or another doubt; inactive means no such curve, though single readings can be large; an effect the other way counts as inactive or inconclusive. Unless noted, on the % scale 0 is the no-effect control and ±100 the full control effect.

SMILES | TDP1 cell CPT | HT1080NT lethal | HT1080 IDH1KD tx | IL1B secr inh | TDP1 cell noCPT
Cc1cccc(NC(=O)COc2ccc3oc4c(c3c2)CCCC4)c1 | 16µM* | . | . | . | 18µM*
Cc1ccc(NC(=O)C(=O)NCC(c2ccc3c(c2)OCO3)N2CCN(c3ccccc3)CC2)cc1 (stereo not drawn) | 0% | . | . | . | -17%
Cc1ccc(CNC(=O)c2ccc(N3CCC4(CC3)CC(c3ccccc3)=NO4)c(N)c2)cc1 | 2.6µM* | -1% | -3% | 40 | ?
COc1ccc(NC(=O)c2cccc(Cn3cc(Br)c([N+](=O)[O-])n3)c2)c(C)c1 | ? | 25% | 11% | 22 | 18µM*
COc1cc(C)c(Cc2cnc(N)nc2N)cc1OC | ? | . | . | . | 13µM*
CCc1cccc(CC)c1NC(=O)COC(=O)CCc1cc(OC)c(OC)c(OC)c1 | 15% | 27% | 20% | -5 | -17%
CCCCC[C@@H](C)N1C[C@H](COCc2ccccc2)Oc2cc(N3CCC[C@H]3CO)ccc2S1(=O)=O | 9.2µM* | 1% | 0% | 22 | 16µM*
CCc1ccc(NC(=O)CCn2c(-c3ccc(OC)cc3)cc(C(C)=O)c2C)cc1 | 16µM* | . | . | . | 16µM*
COc1cc(CNC(=O)Nc2nnc([C@H]3C[C@H](O)[C@@H](CO)O3)s2)cc(OC)c1OC | -16% | 15% | 12% | 23 | -1%
COc1ccc(-c2sc3ccccc3c2-c2cc(OC)ccc2C=O)cc1 | ? | ? | ? | 78 | 21µM*
O=C(CSc1nc2c([nH]c3ccccc32)c(=O)n1-c1ccc(F)cc1)N1CCCc2ccccc21 | ? | . | . | . | -14%
FC(F)(F)c1nc2ccccc2nc1N/N=C\c1ccccc1 | 21µM* | -14% | -14% | 11 | 18µM*
CCCn1c(SCc2nc(-c3cccs3)no2)nnc1-c1ccncc1 | -26% | -4%[9.24 µM] | -7% | -1 | ?
Oc1ccc(NCc2ccccc2OCc2ccccc2F)cc1 | 18µM* | ? | -28% | -6 | 16µM*
COc1cc(/C=C(/C(=O)c2cccs2)c2nc3ccccc3[nH]2)ccc1O | ? | 7.9µM* | 5µM* | -106* | 18µM*
Cc1cc(C)cc(OCc2ccc(C(=O)N3N=C(C(F)F)CC3(O)C(F)F)o2)c1 (stereo not drawn) | ? | -9% | -10% | 0 | ?
OCc1cc(-c2ccccn2)no1 | -12% | 0% | 3% | 35 | -2%
COC(=O)c1ccc2nc(C3CCCCC3)c(Cc3ccc(C)cc3)n2c1 | 26µM* | -21% | ? | 6 | 23µM*
Cn1cccc1C(=O)N1CCC2(CC1)CN(c1ccncc1)C2 | -21% | . | . | . | ?
O=C(COC(=O)Cc1cccc(F)c1)NC(=O)NC1CCCCC1 | 11% | 8% | 7% | -1 | -8%
CCc1ccccc1NC(=O)CN1C(=O)CCn2nc(-c3cccn3C)cc21 | 1% | . | . | . | -2%
COc1ccc(OCCN2CCC(C(=O)NC(c3ccccc3)c3ccc4ccccc4n3)CC2)cc1 (stereo not drawn) | ? | ? | ? | -80* | ?
COc1ccc(/C=C/c2nc3ccccc3c(=O)n2-c2cccc(C(=O)O)c2)cc1 | -13% | -2% | 13% | -5 | -11%
Cc1ccccc1OCCC(=O)NCCc1ccc(S(N)(=O)=O)cc1 | -1% | 2% | -1% | 10 | 9%
O=C(N/N=C/C1=C(N2CCOCC2)C(=C\c2ccccc2)/CC1)Nc1ccccc1 | 12µM* | ? | 7.3µM* | 5 | 8.2µM*
SMILES | TDP1 cell CPT | HT1080NT lethal | HT1080 IDH1KD tx | IL1B secr inh | TDP1 cell noCPT
Cc1ccccc1CNC(=O)c1oc2c(c1C)-c1nn(Cc3ccc(Cl)cc3)cc1CC2 | ? | . | . | . | 16µM*
CCOC(=O)C1(Cc2ccccc2)C(=O)N(CCCN(C)C)c2ccccc21 (stereo not drawn) | -11% | -8% | -4% | -5 | -16%
CCCCN1C(=O)/C(=C(/C#N)C(=O)N2CCCC2)c2ccccc21 | 16µM* | -11% | -2% | 9 | 21µM*
CCCSS/C(CCO)=C(\C)N(C=O)Cc1cnc(C)nc1N | 5.3µM* | . | . | . | 3µM*
CCc1nnc(NC(=O)CSc2nnc(-c3ccccc3OC)n2-c2ccc(C)cc2)s1 | -24% | -16% | -18% | 40 | ?
O=C(Cn1c(=O)sc2ccccc21)Nc1ccccc1 | 26µM* | -8% | 3% | -7 | 21µM*
O=C1CN(c2nc(-c3ccccc3)c3cc(Cl)ccc3n2)c2ccccc2N1 | 16µM* | 5% | 4% | 7 | 21µM*
O=C(CCCN1C(=O)/C(=C/c2ccccc2Cl)SC1=S)NCCCN1CCOCC1 | 21µM* | -1% | -13% | -104* | ?
Cc1ccc(OCCOC(=O)c2cc(S(=O)(=O)N3CCCCC3)ccc2N2CCOCC2)cc1 | 16µM* | -1% | ? | 1 | 13µM*
CCOc1ccc2nc(NC(=O)CCn3cccc3)sc2c1 | -9% | -14% | -8% | -11 | -2%
CCOC(=O)c1cnc2c(ccc3ccccc32)c1Cl | 3% | 1% | 9% | -12 | -4%
Clc1ccc2c(c1)C(C1=NCCN1)c1ccccc1CS2 (stereo not drawn) | 6.5µM* | 1.2µM* | 1.5µM* | -12 | 5.8µM*
CCCCN(Cc1ccccc1)S(=O)(=O)c1ccc2c(c1)CCN2C(=O)C1CCC1 | -28% | . | . | . | -21%
COc1ccc(Nc2ccc(S(=O)(=O)N3CCCCCC3)cc2[N+](=O)[O-])cc1 | ? | -14% | -16% | ? | 23µM*
Cc1occc1C(=O)Nc1cc(S(=O)(=O)N2CCOCC2)ccc1OC(C)C | ? | 0% | -30% | -18 | 8%
CC(C)(C)OC(=O)NCCC(=O)N/N=C/c1ccc2nccnc2c1 | 0% | 0% | 12% | . | -25%
OCC1(Cc2ccccc2)CCCN(Cc2c[nH]c3ccccc23)C1 (stereo not drawn) | 12µM* | -17% | -4% | -65* | 18µM*

Screening results as filed in PubChem BioAssay.
